According to ChEMBL document CHEMBL2218924, “A broad activity screen in support of a chemogenomic map for kinase signalling research and drug discovery” (Biochem J, 2013):

Legend:
[1] = molecular target: Mast/stem cell growth factor receptor Kit (Homo sapiens) (UniProt P10721); conditions: at 1 µM
[2] = molecular target: Mast/stem cell growth factor receptor Kit (Homo sapiens) (UniProt P10721); conditions: at 10 µM
[3] = molecular target: Proto-oncogene tyrosine-protein kinase Src (Homo sapiens) (UniProt P12931); conditions: at 1 µM
[4] = molecular target: Proto-oncogene tyrosine-protein kinase Src (Homo sapiens) (UniProt P12931); conditions: at 10 µM
[5] = molecular target: Serine/threonine-protein kinase mTOR (Homo sapiens) (UniProt P42345); conditions: at 1 µM
[6] = molecular target: Serine/threonine-protein kinase mTOR (Homo sapiens) (UniProt P42345); conditions: at 10 µM
[7] = molecular target: Serine/threonine-protein kinase mTOR (Homo sapiens) (UniProt P42345); conditions: at 1 µM; remark: listed apart in the source
[8] = molecular target: Serine/threonine-protein kinase mTOR (Homo sapiens) (UniProt P42345); conditions: at 10 µM; remark: listed apart in the source
[9] = molecular target: T1, Eukaryotic elongation factor 2 kinase (Homo sapiens) (UniProt O00418); conditions: at 1 µM
T1 sequence (whole entry): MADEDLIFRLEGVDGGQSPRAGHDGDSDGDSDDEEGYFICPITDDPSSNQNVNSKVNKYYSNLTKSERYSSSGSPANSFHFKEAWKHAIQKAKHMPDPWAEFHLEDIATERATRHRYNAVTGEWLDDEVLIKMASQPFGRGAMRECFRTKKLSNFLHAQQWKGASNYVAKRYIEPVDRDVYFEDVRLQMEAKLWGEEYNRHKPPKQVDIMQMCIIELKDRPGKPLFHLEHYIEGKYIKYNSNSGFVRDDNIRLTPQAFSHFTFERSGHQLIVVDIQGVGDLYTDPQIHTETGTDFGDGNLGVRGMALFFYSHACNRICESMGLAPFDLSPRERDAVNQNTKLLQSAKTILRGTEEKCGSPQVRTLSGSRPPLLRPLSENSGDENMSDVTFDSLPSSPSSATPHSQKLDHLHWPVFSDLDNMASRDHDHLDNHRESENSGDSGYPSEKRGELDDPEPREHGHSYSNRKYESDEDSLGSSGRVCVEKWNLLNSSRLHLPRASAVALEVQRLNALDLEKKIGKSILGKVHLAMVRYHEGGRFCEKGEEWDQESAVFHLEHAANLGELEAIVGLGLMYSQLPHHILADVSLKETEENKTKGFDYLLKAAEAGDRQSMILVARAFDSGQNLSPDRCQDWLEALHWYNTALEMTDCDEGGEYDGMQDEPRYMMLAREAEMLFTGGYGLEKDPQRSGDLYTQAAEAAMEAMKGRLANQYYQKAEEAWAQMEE

[10] = molecular target: T1, Eukaryotic elongation factor 2 kinase (Homo sapiens); conditions: at 10 µM

Chain of Mast/stem cell growth factor receptor Kit (Homo sapiens) (P10721 whole entry): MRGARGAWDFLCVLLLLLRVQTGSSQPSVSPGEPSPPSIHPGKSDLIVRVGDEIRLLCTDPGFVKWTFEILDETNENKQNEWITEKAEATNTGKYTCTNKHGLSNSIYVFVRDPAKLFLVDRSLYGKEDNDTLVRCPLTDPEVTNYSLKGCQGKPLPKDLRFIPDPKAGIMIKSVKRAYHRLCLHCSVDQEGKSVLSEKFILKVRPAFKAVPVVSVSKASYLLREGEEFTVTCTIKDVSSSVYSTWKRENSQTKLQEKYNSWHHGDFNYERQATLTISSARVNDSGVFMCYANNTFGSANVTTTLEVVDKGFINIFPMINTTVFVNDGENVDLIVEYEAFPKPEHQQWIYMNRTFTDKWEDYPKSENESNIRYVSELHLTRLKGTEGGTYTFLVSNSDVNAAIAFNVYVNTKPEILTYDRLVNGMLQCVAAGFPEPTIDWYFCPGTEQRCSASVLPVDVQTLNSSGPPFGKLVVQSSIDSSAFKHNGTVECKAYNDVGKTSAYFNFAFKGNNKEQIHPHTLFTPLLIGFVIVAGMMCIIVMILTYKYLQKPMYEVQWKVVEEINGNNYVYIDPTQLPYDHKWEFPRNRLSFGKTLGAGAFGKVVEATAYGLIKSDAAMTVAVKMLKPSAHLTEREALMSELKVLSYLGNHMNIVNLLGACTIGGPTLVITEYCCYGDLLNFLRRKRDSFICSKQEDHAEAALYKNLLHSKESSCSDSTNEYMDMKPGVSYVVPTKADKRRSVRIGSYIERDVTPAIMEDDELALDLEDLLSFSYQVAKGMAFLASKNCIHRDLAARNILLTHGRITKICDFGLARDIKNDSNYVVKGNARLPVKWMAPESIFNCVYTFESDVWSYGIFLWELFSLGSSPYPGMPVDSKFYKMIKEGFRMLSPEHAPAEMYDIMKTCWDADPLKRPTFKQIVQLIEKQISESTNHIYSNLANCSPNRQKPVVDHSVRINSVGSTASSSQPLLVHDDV
Chain of Proto-oncogene tyrosine-protein kinase Src (Homo sapiens) (P12931 2-536 limits assumed): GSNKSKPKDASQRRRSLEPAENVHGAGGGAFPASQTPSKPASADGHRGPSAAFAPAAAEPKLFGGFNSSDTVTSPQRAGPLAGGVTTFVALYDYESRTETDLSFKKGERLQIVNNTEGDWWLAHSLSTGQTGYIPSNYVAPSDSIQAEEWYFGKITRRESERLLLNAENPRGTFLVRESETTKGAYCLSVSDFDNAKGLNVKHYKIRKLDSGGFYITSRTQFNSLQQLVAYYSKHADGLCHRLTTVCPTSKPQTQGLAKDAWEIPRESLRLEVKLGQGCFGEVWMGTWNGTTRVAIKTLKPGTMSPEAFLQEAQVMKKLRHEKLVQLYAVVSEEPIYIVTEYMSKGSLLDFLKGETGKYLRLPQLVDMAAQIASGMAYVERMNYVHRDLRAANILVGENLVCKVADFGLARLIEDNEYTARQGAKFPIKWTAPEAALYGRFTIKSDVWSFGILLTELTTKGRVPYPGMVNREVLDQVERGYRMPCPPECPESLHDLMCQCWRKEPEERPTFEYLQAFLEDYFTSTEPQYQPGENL

CC(C)n1cnc2/c(=N/c3cccc(Cl)c3)nc(NCCO)[nH]c21
residual activity [1]: 108%
residual activity [2]: 94%
residual activity [3]: 54%
residual activity [4]: 7%
residual activity [5]: 114%
residual activity [6]: 96%
residual activity [7]: 82%
residual activity [8]: 101%

Oc1ccc(Nc2nc(-c3ccc(Cl)cc3)cs2)cc1
residual activity [1]: 110%
residual activity [2]: 76%
residual activity [3]: 116%
residual activity [4]: 93%
residual activity [5]: 102%
residual activity [6]: 83%
residual activity [7]: 103%
residual activity [8]: 106%

COc1ccc(S(=O)(=O)N(CCO)c2ccccc2CN(C)C/C=C/c2ccc(Cl)cc2)cc1
residual activity [1]: 115%
residual activity [2]: 100%
residual activity [3]: 116%
residual activity [4]: 90%
residual activity [5]: 109%
residual activity [6]: 96%
residual activity [7]: 97%
residual activity [8]: 101%

O=[N+]([O-])c1ccc(-c2nc(-c3ccc(F)cc3)c(-c3ccncc3)[nH]2)cc1
residual activity [1]: 123%
residual activity [2]: 110%
residual activity [3]: 113%
residual activity [4]: 90%
residual activity [9]: 108% (inactive)
residual activity [10]: 94%
residual activity [5]: 110%
residual activity [6]: 112%
residual activity [7]: 126%
residual activity [8]: 71%

O=C1NC(=O)/C(=C\c2ccc3nccnc3c2)S1
residual activity [1]: 106%
residual activity [2]: 102%
residual activity [3]: 86%
residual activity [4]: 103%
residual activity [9]: 99% (inactive)
residual activity [10]: 91%
residual activity [5]: 46%
residual activity [6]: 51%
residual activity [7]: 90%
residual activity [8]: 36%

O=C1NC(=O)/C(=C/c2ccc3c(c2)OC(F)(F)O3)S1
residual activity [1]: 116%
residual activity [2]: 102%
residual activity [3]: 91%
residual activity [4]: 106%
residual activity [9]: 85% (inactive)
residual activity [10]: 104%
residual activity [5]: 82%
residual activity [6]: 90%
residual activity [7]: 106%
residual activity [8]: 104%

N#C/C(=C(\N)Sc1ccc(N)cc1)c1ccccc1C(F)(F)F
residual activity [1]: 115%
residual activity [2]: 105%
residual activity [3]: 125%
residual activity [4]: 91%
residual activity [5]: 87%
residual activity [6]: 63%
residual activity [7]: 118%
residual activity [8]: 79%

O=Nc1c(-c2c(O)[nH]c3ccccc23)[nH]c2ccccc12
residual activity [1]: 20%
residual activity [2]: 2%
residual activity [3]: 35%
residual activity [4]: 5%
residual activity [9]: 109% (inactive)
residual activity [10]: 93%
residual activity [5]: 100%
residual activity [6]: 98%
residual activity [7]: 117%
residual activity [8]: 89%

O=C1NC(=O)c2cc(Nc3ccc(F)cc3)c(Nc3ccc(F)cc3)cc21
residual activity [1]: 113%
residual activity [2]: 99%
residual activity [3]: 74%
residual activity [4]: 51%
residual activity [5]: 90%
residual activity [6]: 85%
residual activity [7]: 73%
residual activity [8]: 85%

Cc1nc(-c2ccccc2)c(-c2ccncc2)o1
residual activity [1]: 124%
residual activity [2]: 98%
residual activity [3]: 113%
residual activity [4]: 81%
residual activity [5]: 109%
residual activity [6]: 103%
residual activity [7]: 116%
residual activity [8]: 94%

O=C1Nc2cc(Br)ccc2/C1=C1/Nc2ccccc2/C1=N\O
residual activity [1]: 18%
residual activity [2]: 21%
residual activity [3]: 2%
residual activity [4]: 3%
residual activity [9]: 94% (inactive)
residual activity [10]: 89%
residual activity [5]: 76%
residual activity [6]: 76%
residual activity [7]: 119%
residual activity [8]: 82%

COc1ccc(OC)c2c(=S)c3ccccc3[nH]c12
residual activity [1]: 93%
residual activity [2]: 93%
residual activity [3]: 118%
residual activity [4]: 93%
residual activity [5]: 100%
residual activity [6]: 84%
residual activity [7]: 119%
residual activity [8]: 76%

COc1cc2ncnc(N3CCN(C(=O)Nc4ccc(Oc5ccccc5)cc4)CC3)c2cc1OC
residual activity [1]: 37%
residual activity [2]: 7%
residual activity [3]: 95%
residual activity [4]: 97%
residual activity [5]: 107%
residual activity [6]: 102%
residual activity [7]: 98%
residual activity [8]: 99%

C[C@@H](N)[C@H]1CC[C@H](C(=O)Nc2ccncc2)CC1
residual activity [1]: 107%
residual activity [2]: 106%
residual activity [3]: 100%
residual activity [4]: 103%
residual activity [9]: 96% (inactive)
residual activity [5]: 105%
residual activity [6]: 99%
residual activity [7]: 109%
residual activity [8]: 117%

COc1cc2ncc(-c3ccccc3)nc2cc1OC
residual activity [1]: 84%
residual activity [2]: 24%
residual activity [3]: 88%
residual activity [4]: 95%

CNc1cc2c(Nc3cccc(Br)c3)ncnc2cn1
residual activity [1]: 110%
residual activity [2]: 106%
residual activity [3]: 86%
residual activity [4]: 78%
residual activity [5]: 105%
residual activity [6]: 104%
residual activity [7]: 100%
residual activity [8]: 107%

CCC(=O)Nc1ccc2ncnc(Nc3cccc(Br)c3)c2c1
residual activity [1]: 109%
residual activity [2]: 103%
residual activity [3]: 88%
residual activity [4]: 89%
residual activity [9]: 94% (inactive)
residual activity [10]: 107%
residual activity [5]: 106%
residual activity [6]: 104%
residual activity [7]: 123%
residual activity [8]: 101%

NC(=O)c1ccc2[nH]c(-c3ccc(Oc4ccc(Cl)cc4)cc3)nc2c1
residual activity [1]: 106%
residual activity [2]: 90%
residual activity [3]: 108%
residual activity [4]: 92%
residual activity [9]: 89% (inactive)
residual activity [10]: 140%
residual activity [5]: 123%
residual activity [6]: 96%
residual activity [7]: 113%
residual activity [8]: 110%

COc1ccc(C(=O)Nc2sc3c(c2C(N)=O)CCCC3)cc1OC
residual activity [1]: 85%
residual activity [2]: 87%
residual activity [3]: 76%
residual activity [4]: 104%
residual activity [5]: 101%
residual activity [6]: 104%
residual activity [7]: 95%
residual activity [8]: 88%

Cc1cc2ncc(-c3ccccc3)nc2cc1C
residual activity [1]: 86%
residual activity [2]: 70%
residual activity [3]: 83%
residual activity [4]: 99%
residual activity [5]: 93%
residual activity [6]: 100%
residual activity [7]: 70%
residual activity [8]: 83%

CC#CC(=O)Nc1cc2c(Nc3ccc(F)c(Cl)c3)ncnc2cn1
residual activity [1]: 111%
residual activity [2]: 100%
residual activity [3]: 89%
residual activity [4]: 92%
residual activity [5]: 108%
residual activity [6]: 100%
residual activity [7]: 113%
residual activity [8]: 92%

Cc1nc2cc3nc(-c4cccs4)cnc3cc2n1C
residual activity [1]: 80%
residual activity [2]: 13%
residual activity [3]: 78%
residual activity [4]: 86%
residual activity [5]: 105%
residual activity [6]: 107%
residual activity [7]: 80%
residual activity [8]: 84%

COc1cc2ncnc(Nc3ccc(Oc4ccccc4)cc3)c2cc1OC
residual activity [1]: 109%
residual activity [2]: 60%
residual activity [3]: 36%
residual activity [4]: 24%
residual activity [9]: 92% (inactive)
residual activity [10]: 132%
residual activity [5]: 90%
residual activity [6]: 95%
residual activity [7]: 80%
residual activity [8]: 95%

Cn1cc(/C=C2\C(=O)Nc3ccc(S(N)(=O)=O)cc32)c2ccccc21
residual activity [1]: 69%
residual activity [2]: 17%
residual activity [3]: 49%
residual activity [4]: 25%
residual activity [5]: 106%
residual activity [6]: 99%
residual activity [7]: 104%
residual activity [8]: 102%

CCN(CC)CCCCN1c2ccccc2Oc2ccc(Cl)cc21
residual activity [1]: 121%
residual activity [2]: 107%
residual activity [3]: 81%
residual activity [4]: 109%
residual activity [9]: 104% (inactive)
residual activity [10]: 131%
residual activity [5]: 110%
residual activity [6]: 110%
residual activity [7]: 70%
residual activity [8]: 98%

Oc1c2ccccc2c2c3c(cccc13)N=N2
residual activity [1]: 91%
residual activity [2]: 30%
residual activity [3]: 89%
residual activity [4]: 64%
residual activity [10]: 92%
residual activity [5]: 104%
residual activity [6]: 77%
residual activity [8]: 84%

O=C(Nc1cccc(Nc2nccc(Nc3cccc(C(F)(F)F)c3)n2)c1)C1CC1
residual activity [1]: 94%
residual activity [2]: 46%
residual activity [3]: 56%
residual activity [4]: 12%
residual activity [9]: 93% (inactive)
residual activity [10]: 101%
residual activity [5]: 79%
residual activity [6]: 83%
residual activity [7]: 71%
residual activity [8]: 84%

CC[n+]1c(/C=C/N(C)c2ccccc2)n(-c2ccccc2)c2ccc(-c3nc4ccccc4s3)cc21
residual activity [1]: 123%
residual activity [2]: 106%
residual activity [3]: 85%
residual activity [4]: 128%
residual activity [5]: 85%
residual activity [6]: 86%
residual activity [7]: 84%
residual activity [8]: 79%

CC(C)n1cnc2c(NCc3ccccc3)nc(NCCCO)nc21
residual activity [1]: 111%
residual activity [2]: 98%
residual activity [3]: 100%
residual activity [4]: 86%
residual activity [9]: 108% (inactive)
residual activity [10]: 98%
residual activity [5]: 109%
residual activity [6]: 114%
residual activity [7]: 116%
residual activity [8]: 104%

O=c1cc(-c2cccc3c2Sc2ccccc2S3)oc(N2CCOCC2)c1
residual activity [1]: 99%
residual activity [2]: 102%
residual activity [3]: 89%
residual activity [4]: 92%
residual activity [5]: 98%
residual activity [6]: 74%
residual activity [7]: 89%
residual activity [8]: 60%

Ic1cccc(CSc2nnc(-c3ccncc3)o2)c1
residual activity [1]: 97%
residual activity [2]: 102%
residual activity [3]: 113%
residual activity [4]: 83%
residual activity [5]: 108%
residual activity [6]: 102%
residual activity [7]: 108%
residual activity [8]: 109%
